Only some compounds are listed: those with a hit (about 2.4% of all), similar ones and a draw of the others.
Tb PFK block = T. brucei PFK enzyme inhibition | T. brucei PFK, ADP-Glo luminescence | O15648 | AID 485367 | 330,000 compounds, 0.17% hits | Potency, µM (doses to about 57.5 µM), for the others: top-dose activity, negative = inhibition, most hits filed as inhibitors;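 note: 0% = uninhibited 1x PFK enzyme wells and -100% = no-enzyme wells; nearly all actives have a fitted effect of over 60% in size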
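In TEA buffer at pH 8.0 with 5 mM MgCl2, enzyme (1.25 nM) converted F6P (0.5 mM) and ATP (0.1 mM) for 45 min at room temperature. ADP product was read by luciferase luminescence.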
ELG1 DNA repair = inhibitors of ELG1-dependent DNA repair in HEK293T cells | Potency, µM (doses to about 46.1 µM), inactives show at the top dose activity change, negative = inhibition, usual class: inhibitors | AID 504467 | 330,000 compounds, 2.3% hits | HEK293T ELG1-luciferase reporter, luminescence, 16 h; DNA damage induced by 5-fluorouridine; note: % is set by controls: 0 for no effect and ±100 for the full control effect; nearly all actives have a fitted effect of over 55% in size
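Step one: seed 2,000 cells per well. Step two: pin-transfer compound or DMSO alongside 5-fluorouridine. Step three: incubate 16 hr, 37 °C, 5% CO2. Step four: add ONE-Glo, wait 30 min, read luminescence.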
PGK inhibitor = blocks T. brucei phosphoglycerate kinase. P07378. PGK/GAPDH coupled, Kinase-Glo luminescence, 60 min. Potency, µM (titrated, usually from 57.5 µM), inactives show at the top dose activity change, negative = inhibition, actives largely listed as inhibitors. 380,000 compounds, 0.043% hits. AID 602233; note: % is set by controls: 0 for no effect and ±100 for the full control effect; nearly all actives have a fitted effect of over 60% in size
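Recombinant glycosomal PGK reaction used 1,3-bisphosphoglycerate generated in-well by GAPDH (100nM final) in 100mM TEA pH 7.6, 5mM MgCl2, 0.01% Tween-20. After 60 minutes at room temperature, ATP was read by Kinase-Glo Plus luminescence end-point.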
Rango complex inh = Rango-importin beta binding inhibition | AID 540263 | Rango CFP/YFP FRET sensor + importin beta, 45 min | 340,000 compounds, 0.031% hits | Potency, µM (doses to about 92.2 µM), for inactives: top-dose inhibition of complex formation | Q14974; calls by dose curve;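 note: 0% = DMSO wells and 100% = buffer wells lacking importin beta; nearly all actives have a fitted effect of over 15% in size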
Target sequence (Q14974 whole entry, looked up): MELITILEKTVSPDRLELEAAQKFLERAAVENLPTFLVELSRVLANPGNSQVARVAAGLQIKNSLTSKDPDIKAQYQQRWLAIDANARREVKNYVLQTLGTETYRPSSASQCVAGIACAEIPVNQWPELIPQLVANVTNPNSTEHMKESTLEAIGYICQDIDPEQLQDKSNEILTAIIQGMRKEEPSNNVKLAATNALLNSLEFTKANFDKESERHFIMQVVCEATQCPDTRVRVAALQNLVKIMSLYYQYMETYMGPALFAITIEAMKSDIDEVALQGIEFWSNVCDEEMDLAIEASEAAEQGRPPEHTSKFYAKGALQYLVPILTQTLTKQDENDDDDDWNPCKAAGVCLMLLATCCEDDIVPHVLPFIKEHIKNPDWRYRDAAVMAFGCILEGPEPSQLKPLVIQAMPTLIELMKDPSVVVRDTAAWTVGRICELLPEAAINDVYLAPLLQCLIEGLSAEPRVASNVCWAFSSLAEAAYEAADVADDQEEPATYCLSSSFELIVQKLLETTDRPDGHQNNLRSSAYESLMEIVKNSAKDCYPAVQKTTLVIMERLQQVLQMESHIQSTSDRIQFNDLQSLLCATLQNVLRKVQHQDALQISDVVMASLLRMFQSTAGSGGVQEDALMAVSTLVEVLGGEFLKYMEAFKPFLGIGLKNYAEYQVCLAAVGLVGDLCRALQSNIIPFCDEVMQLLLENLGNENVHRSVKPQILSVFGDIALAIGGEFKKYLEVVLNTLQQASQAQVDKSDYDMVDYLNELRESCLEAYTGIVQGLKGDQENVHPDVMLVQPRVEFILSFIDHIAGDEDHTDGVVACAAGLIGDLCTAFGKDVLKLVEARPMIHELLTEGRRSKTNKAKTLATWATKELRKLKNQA
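FRET biosensor Rango (snurportin 1 IBB between N-terminal EYFP and C-terminal Cerulean), 50 nM in PBS/1 mM DTT/0.02% Tween-20/0.1% BSA, preincubated 5 min RT with compound; 0.125 microM importin beta added, 45 min RT, CFP/YFP FRET ratio read.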
Rango dissoc inh = prevents RanGTP from dissociating the Rango-importin beta complex; O95149+P62826; Biochemical FRET Rango-importin beta, RanGTP-induced dissociation; Potency, µM (series often up to 46.1 µM), without a hit: top-dose activity change, negative = inhibition; 340,000 compounds, 0.071% hits; AID 540253; calls by dose curve; note: % of control where 0% means no effect; nearly all actives have a fitted effect of over 45% in size
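FRET read at 45 min, room temperature: inhibitors block the CFP/YFP signal rise when RanGTP (0.6 uM Ran, 2 mM GTP, 0.2 uM RCC1) frees Rango (0.1 uM) from importin beta (0.25 uM). Pre-read after 5 min compound exposure flags interference.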
PKM2 activator = increases activity of human pyruvate kinase M2. P14618. 260,000 compounds, 0.34% hits. purified PKM2, Kinase-Glo ATP luminescence, activation; response scale: 0% is enzyme alone, no compound. AID 1631. Potency, µM (series often up to 57.5 µM), inactives show at the highest dose activation, most hits filed as activators; note: % is set by controls: 0 for no effect and ±100 for the full control effect; nearly all actives have a fitted effect of over 55% in size
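Purified hPK-M2 (>95%) run at intermediate activity with 0.1 mM ADP and 0.5 mM PEP in 50 mM imidazole pH 7.2, KCl, MgCl2; 1 h room temperature. ATP formed read by Kinase-Glo luminescence; normalized to uninhibited and no-enzyme controls.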
* marks the source's active call; other numbers are inactive results; i = inactive; ? = inconclusive; / = not tested or not shown. Unless noted, calls come from the whole dose curve; as a rule, active = well fitted curve in the direction sought with a large enough effect; inconclusive = small, poorly fitted or top-dose-only effect, or another doubt; inactive = no such curve, though single readings can be large; an effect the other way counts as inactive or inconclusive. Potency is the fitted concentration of half-maximal effect.

SMILES	Tb PFK block	ELG1 DNA repair	PGK inhibitor	Rango complex inh	Rango dissoc inh	PKM2 activator
CCOC(=O)c1ccc(NC(=O)CCc2nc(-c3ccccc3)no2)cc1	0%	26µM*	i	0%	-15%	0%
CCOc1ccc(NC(=O)CSc2nnnn2C2CCCC2)cc1	1%	17%	-7%	0%	1%	/
Cc1ccc(O)c(C(=O)c2cnn(C(=O)COc3ccc(Cl)cc3)c2)c1	-1%	16µM*	2%	0%	-12%	?
CN(C)C(=O)c1ccc(NC(=O)COc2cccc3c2OC(C)(C)C3)cc1	2%	2%	-10%	-3%	6%	/
O=C(NCc1cccc(Cl)c1)c1ccc(CS(=O)Cc2ccc(Cl)cc2)o1 (stereo not drawn)	-23%	13µM*	-7%	1%	11%	/
Cn1c(=O)n(Cc2ccccc2)c(=O)c2c1nc(NCC1CCCO1)n2Cc1ccccc1 (stereo not drawn)	-7%	21µM*	-4%	-1%	-1%	0%
CC(C#N)Sc1ccc(S(=O)(=O)N(C)C2CCCCC2)cn1 (stereo not drawn)	1%	15%	-4%	0%	-2%	/
COc1ccccc1C1CC(c2ccco2)=NN1c1ccccc1 (stereo not drawn)	1%	-7%	i	?	16µM*	10%
COc1ccccc1N1CCN(C(=O)CSc2nnc3n2C(C)(C)Cc2ccccc2-3)CC1	-1%	9.2µM*	-1%	-1%	1%	3%
CCN1CCN(C(=O)c2ccc3c(=O)n(CCc4ccccc4)c(=O)[nH]c3c2)CC1	-3%	27%	1%	0%	0%	-3%
O=C(c1nc(-c2ccccc2)n(-c2ccccc2)n1)N1CCN(S(=O)(=O)c2ccccc2)CC1	2%	18µM*	-3%	0%	-10%	-13%
CC1CN(C(=O)CCC(=O)Nc2cc(F)ccc2F)c2ccccc2S1 (stereo not drawn)	/	/	-2%	/	/	/
CC(=O)Nc1ccc2nc(NC(=O)c3ccc([N+](=O)[O-])o3)sc2c1	-6%	21µM*	-4%	1%	-1%	-4%
C=CCn1c(SCC(=O)Nc2ccc(C(=O)O)cc2)nc2scc(-c3ccccc3)c2c1=O	4%	-1%	-3%	-4%	-2%	/
Clc1ccc(-c2c[n+]3c(n2-c2ccccc2)SCC3)cc1	1%	7.3µM*	1%	4%	4%	-7%
CC1(C)Cc2c(cnn2-c2ccccc2)C(=O)/C1=N\NC(=O)c1ccncc1	/	/	0%	0%	-7%	/
COc1ccc(Cl)cc1C(=O)Nc1nnc2n1CCS2	/	/	i	/	/	/
CC(C)(C)OC(=O)NCCCCCc1nnc(SCC(=O)Nc2cccc(Cl)c2)o1	-7%	-14%	7%	4%	-2%	25µM*
O=C(CCCc1c[nH]c2ccccc12)N1CCOCC1	-2%	?	i	0%	14%	-6%
CCc1nnc(NC(=O)CCC(=O)N2CCN(CCOc3ccc(C)cc3)CC2)s1	-1%	23µM*	0%	5%	12%	-1%
COc1ccc(Cl)cc1NC(=O)CN1CCC(NC(=O)C2CC2)CC1	-17%	9.2µM*	-1%	3%	5%	1%
O=C(N/N=C/c1cc(Br)cc([N+](=O)[O-])c1O)c1ccc(NC(=O)c2ccc(F)cc2)cc1	-1%	13µM*	-1%	0%	7%	-3%
COc1cc(CNc2nc(C)c([N+](=O)[O-])c(C)c2C#N)cc(OC)c1OC	1%	7.3µM*	-6%	2%	29%	3%
c1ccc2c(N3CCOCC3)nc(-c3ccncc3)nc2c1	-4%	6.5µM*	-7%	-2%	-3%	4%
CC(=O)c1ccc(OCC(O)CN2CCN(CCN3C(=O)c4cccc5cccc(c45)C3=O)CC2)cc1 (stereo not drawn)	0%	23µM*	-8%	0%	1%	-2%
SMILES	Tb PFK block	ELG1 DNA repair	PGK inhibitor	Rango complex inh	Rango dissoc inh	PKM2 activator
O=C(c1ccccc1)N1CCN(S(=O)(=O)c2ccc(Cl)c(C(F)(F)F)c2)CC1	5%	-6%	-7%	2%	2%	/
COc1cc(-c2cc(C(=O)NCCc3ccc(S(N)(=O)=O)cc3)c3ccccc3n2)cc(OC)c1OC	0%	4.1µM*	-1%	-3%	-15%	7%
COC(=O)CSc1nnc(-c2ccc(NS(=O)(=O)c3ccccc3)cc2)o1	1%	0%	-7%	1%	7%	25µM*
COc1cccc(N2CCN(c3ncnc4c3cnn4-c3ccc(C)cc3C)CC2)c1	-6%	3.3µM*	-8%	-2%	15%	0%
O=C(CNCc1ccccn1)Nc1ccc([N+](=O)[O-])cc1C(=O)Nc1ccccc1F	1%	23µM*	-9%	3%	0%	0%
Cc1cc(C(=O)NNc2ccc(Cl)cc2)no1	-28%	?	8%	1%	-12%	-3%
CC(C)Sc1nc(SCC(=O)NCc2ccco2)c2c3c(sc2n1)COC(C)(C)C3	-3%	2.3µM*	i	-2%	3%	8%
CCOc1ccc(CN(C)CC(=O)Nc2ccccc2C(=O)NC2CC2)cc1	-3%	15µM*	3%	1%	17%	/
COc1ccc(/C=N/NC(=O)c2ccccc2Cl)cc1CSc1nc2ccccc2s1	-2%	-1%	-8%	15%	38%	1%
O=C(NNC(=O)c1cc(Cl)ccc1[N+](=O)[O-])c1csc(N2CCOCC2)n1	-5%	11%	9%	7%	-16%	/
CCOC(=S)SCc1cn2ccc(C)cc2n1	-2%	8%	3%	-2%	-15%	7.9µM*
COC(=O)c1ccc(OC)c(CN2C(=O)N(c3ccc(C(C)=O)cc3)S(=O)(=O)c3ccccc32)c1	/	/	i	/	/	/
O=C(Cc1csc(NC(=O)Nc2cccc(Cl)c2)n1)NC1CCCC1	-6%	1%	-2%	0%	0%	/
Cc1cccc(Cn2c(=O)n(Cc3ccccc3)c(=O)c3c2c2cc(C)ccc2n3C)c1	/	/	-10%	/	/	/
